# Source: PubChem BioAssay (NCI)
# The panel holds about 79,000 compounds, 15% with a hit somewhere; the sample as a whole holds those more often. A number with no mark means an inactive call. Activity calls are given as the source filed them. Rule as the data show it: active = growth inhibition above about 70%; inactive = the rest.
# Assay: NCI Yeast Anticancer Drug Screen. Data for the sgs1 mgt1 strain (AID 161);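 also: 0% = growth of cultures given vehicle only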
# Details: S. cerevisiae sgs1 mgt1 strain, at 5.0 µM (retest, dose inferred, filed as 0.5), active compounds read high
# Method in brief: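 Yeast cells carrying a defined DNA-repair defect were exposed to test compounds. Growth inhibition was measured relative to vehicle-treated controls.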
row,SMILES,growth inhibition
1,CC(=O)NNc1nc(C)c(C(=O)NNC(=O)C(=O)Nc2c(C)cccc2C(C)C)s1,6%
2,COc1cc(C2CC(=O)c3ccccc3O2)ccc1O (centres undefined),17%
3,CCC1CCC2C3CC=C4CC(OC(C)=O)C(N)CC4(C)C3CCC12C (centres undefined),4%
4,COc1ccccc1C1c2cc3c(cc2OC(N2CCOCC2)C1C)OCO3 (centres undefined),26%
5,O=C1C=C/C(=C(/c2ccc(O)c(O)c2)c2ccccc2S(=O)(=O)O)C=C1O,-2%
6,N#CSC#Cc1ccc(C#CSC#N)cc1,100% (active)
7,Cc1c2ccccc2c(CCl)c2ccc3ccccc3c12,100% (active)
8,Oc1ccc(C(=C(Br)c2ccccc2)c2ccc(O)cc2)cc1,99% (active)
9,Clc1ccc(/C=N/Nc2c3ccccc3nc3ccccc23)c(Cl)c1,-5%
10,CCCC#CCCOC(=O)c1cc([N+](=O)[O-])cc([N+](=O)[O-])c1,12%
11,CCOc1ccc2c(c1)n([O-])c1ccccc1[n+]2=O,55%
12,COc1ccc(/C(Cl)=C(\c2ccc(OCCN(C)C)cc2)c2ccc(OC(=O)C(C)(C)C)cc2)cc1,18%
13,CCCCCCCCCCCCCCCCSC(=NC)NC,98% (active)
14,N#Cc1ccc(Oc2nc3ccccc3nc2-c2ccccc2)cc1,12%
15,Cc1ccc2c(c1)nc1n2C(N)=Nc2ccccc2S1,-5%
16,COc1cc(NCc2ccc3nc(-c4ccccc4)c(N)nc3c2)cc(OC)c1OC,-3%
17,O=C(OCCC1CCCCC1)c1cc([N+](=O)[O-])cc([N+](=O)[O-])c1,10%
18,O=C1c2ccc3ccccc3c2CCC1[n+]1ccc2ccccc2c1 (centres undefined),7%
19,Cc1cc(NC(=S)SCc2ccc(Cl)cc2)c([N+](=O)[O-])cc1C,90% (active)
20,N#CC(O)C(Br)(Br)Br (centres undefined),-4%

row,SMILES,growth inhibition
1,C[CH2][Ge]([CH2]C)[CH2]C.C[CH2][Ge]([Cl])[CH2]C.C[CH2][Ge][CH2]C,23%
2,COC1C(=[N+]=[N-])C(=O)NC(=O)N1C1OC(COC(c2ccccc2)(c2ccccc2)c2ccccc2)C(O)C1O (centres undefined),18%
3,CC(=O)Oc1ccc(C)c(C(C)C(Cl)(Cl)Cl)c1 (centres undefined),12%
4,OC(c1ccccc1)c1cccc(Br)c1 (centres undefined),-13%
5,CC/C(=C1\C=CC(=O)S1)C(CC)c1ccc(OC(C)=O)cc1 (centres undefined),-7%
6,COc1ccc(/C=C2/C(=O)NC3SC=C(c4cccc([N+](=O)[O-])c4)N23)cc1 (centres undefined),-4%
7,O=C1O/C(=C2\OC(=O)c3ccccc32)c2ccccc21,4%
8,Clc1ncccc1-n1cccc1/C=N\N=C/c1cccn1-c1cccnc1Cl,8%
9,Clc1nc2cc3nc(Cl)c(Cl)nc3cc2nc1Cl,14%
10,CC(=O)c1c2c(cc3c1CC1(Cc4cc5c(cc4C1)C(=O)CCC5)C3)CCCC2 (centres undefined),22%
11,CCCCOS(=O)(=O)c1ccc(C)cc1,-8%
12,C[N+]1(c2ccccc2)C=C(c2ccccc2)SC1=S (centres undefined),-8%
13,COc1ccc(/C=N/N=c2\[nH][nH]/c(=N\N=C\c3ccc(OC)c4ccccc34)c3ccccc23)c2ccccc12,4%
14,CCCCCCCCCCCCCCCCN,99% (active)
15,CCCCCCCCCCCC[S+](C)C,36%
16,CP(=O)(c1ccccc1)c1ccccc1,-21%
17,CCCCCCCCCCCC(=O)OC/C=C/COC(=O)c1ccccc1,1%
18,O=C(O)CCC(O)=C1S(=O)(=O)OCCOS1(=O)=O,-16%
19,CCOC(=O)C1SC(=Nc2cccc(Cl)c2C)N=C1C (centres undefined),23%
